Source: PubChem BioAssay
Only some compounds are listed: those with a hit (about 1.8% of all), similar ones and a draw of the others.
INS-1E GSIS act – primary screen for activators of insulin secretion dependent on glucose, INS-1E cells, GLuc reporter luminescence; hit rate 0.61% among 370,000; AID 743287; activation, % at 16.6 µM; INS-1E GLuc reporter insulin secretion, 2-3 h;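 active = lowest replicate activation of at least 40%, so every replicate reaches that level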
CendR NRP1 mod – NRP-1/CendR interaction modulation. inhibition, % at 25 µM. AID 602438. O14786. FAM-RPARPAR peptide binding to NRP-1, fluorescence polarization. hit rate 0.85% among 360,000;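 active = inhibition or corrected inhibition above about 18%, plus a signal ratio from 0.5 to 1.5, limit read from the data, passing the limit was not always enough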
Target sequence (O14786 whole entry, looked up): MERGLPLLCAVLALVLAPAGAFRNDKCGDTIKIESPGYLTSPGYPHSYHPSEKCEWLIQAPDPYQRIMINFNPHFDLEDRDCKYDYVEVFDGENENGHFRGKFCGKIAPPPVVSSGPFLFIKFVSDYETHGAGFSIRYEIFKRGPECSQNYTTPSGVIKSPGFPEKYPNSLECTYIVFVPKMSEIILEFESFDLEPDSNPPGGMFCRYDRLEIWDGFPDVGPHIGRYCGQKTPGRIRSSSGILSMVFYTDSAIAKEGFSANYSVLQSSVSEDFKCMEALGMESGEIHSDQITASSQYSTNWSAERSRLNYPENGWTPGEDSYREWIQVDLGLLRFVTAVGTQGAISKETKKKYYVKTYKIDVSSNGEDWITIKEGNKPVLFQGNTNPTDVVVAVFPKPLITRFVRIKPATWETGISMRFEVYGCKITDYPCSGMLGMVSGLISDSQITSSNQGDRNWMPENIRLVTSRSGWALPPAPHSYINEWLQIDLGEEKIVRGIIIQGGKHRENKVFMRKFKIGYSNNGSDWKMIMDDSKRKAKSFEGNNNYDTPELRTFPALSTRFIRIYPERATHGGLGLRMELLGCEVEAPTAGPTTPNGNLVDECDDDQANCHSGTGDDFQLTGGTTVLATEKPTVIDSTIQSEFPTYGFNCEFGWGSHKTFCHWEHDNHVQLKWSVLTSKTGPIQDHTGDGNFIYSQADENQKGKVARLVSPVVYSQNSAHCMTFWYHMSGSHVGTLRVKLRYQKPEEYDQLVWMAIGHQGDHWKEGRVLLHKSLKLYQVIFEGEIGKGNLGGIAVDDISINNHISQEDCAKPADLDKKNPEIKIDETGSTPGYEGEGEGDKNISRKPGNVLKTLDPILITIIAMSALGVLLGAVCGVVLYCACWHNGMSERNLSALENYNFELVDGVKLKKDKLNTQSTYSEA
ARNT TACC3 PPI – disruptors of human ARNT/TACC3 interaction. Q9Y6A5. AlphaScreen His-ARNT PAS-B/GST-TACC3 binding, luminescence; TACC3 fragment carries E629A point mutation. inhibition, % at 9.99 µM. hit rate 0.66% among 390,000. AID 623870;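 active = mean inhibition of replicates at least 50% and at least half of replicates each reaching 50%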
hiPSC survival – increases survival of single human iPS cells; hiPSC single-cell survival, ATPlite luminescence; 100% = ROCK inhibitor wells, 0% = DMSO; survival enhancement, % at 20 µM; hit rate 0.044% among 360,000; AID 602274; in the data active = survival enhancement above about 18%;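 also: cells exposed to compounds for 16 hours before the ATP read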
ABCB6 inh MLPCN – inhibitors of human ABC transporter ABCB6; AID 602162; Q9NP58; K562-ABCB6 porphyrin accumulation, flow cytometry, 1 h; stronger effect = lower value; fluorescence ratio to DMSO, % at 10 µM; hit rate 0.19% among 360,000;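 active = fluorescence ratio to DMSO below 75%, the collection mean minus 3 SD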;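 also: signal is porphyrin accumulated inside mitochondria; lower ratio means ABCB6 inhibition with less porphyrin fluorescence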
ABCB6 inh CP1 – human ABCB6 transporter inhibition | 700 tested, under 10 active | shares compounds with ABCB6 inh MLPCN | AID 602430 | K562-ABCB6 porphyrin accumulation, flow cytometry, 1 h; stronger effect = lower value | ratio response (% of DMSO), % at 10 µM;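 active = repeat-averaged ratio response below 75% of DMSO, the collection mean minus 3 SD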;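 also: median porphyrin fluorescence at 575 nm with 488 nm excitation from mitochondria; lower ratio means less porphyrin signal so ABCB6 inhibition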
K562 vector FC – counter-screen for ABCB6 inhibitors: effect in vector-only K562 cells | K562 empty-vector cells, flow cytometry fluorescence, 1 h | shares compounds with ABCB6 inh MLPCN | 25 tested, under 10 active | percent response (fluorescence), % at 100 µM | AID 624484;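 active = compounds whose half-maximal effective concentration is below 100 µM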
Numbers stand for hits; - = inactive; . = not tested or not shown.

SMILES	INS-1E GSIS act	CendR NRP1 mod	ARNT TACC3 PPI	hiPSC survival	ABCB6 inh MLPCN	ABCB6 inh CP1	others
CC(C)c1nnc(NC(=O)c2nc(S(=O)(=O)Cc3ccccc3)ncc2Cl)s1	-	-	-	-	-	.	K562 vector FC=-
C[C@H](CO)N1C[C@H](C)[C@H](CN(C)C(=O)NC2CCCCC2)Oc2ccc(NC(=O)CCCN(C)C)cc2C1=O	-	.	-	.	.	.
Cc1cc(C)nc(N/N=C/C2=C(N3CCOCC3)C(=C/c3ccccc3)/CC2)n1	-	-	-	-	-	.
CNC[C@@H]1OCCCC[C@@H](C)Oc2ccc(N(C)C)cc2C(=O)N([C@H](C)CO)C[C@@H]1C	-	.	.	.	.	.
COc1cc(C)ccc1S(=O)(=O)NC(=O)C1(C)CCN1C(=O)Cc1ccc(C(C)(C)C)cc1 (stereo not given)	-	-	.	-	-	-
Cc1ccccc1-c1ccc([C@H]2[C@@H](CO)N3CCCCN(C(=O)CN4CCOCC4)C[C@H]23)cc1	-	.	-	.	.	.
O=C(c1ccccc1)N1CCCCC1	-	-	-	-	-	.
Cc1nc(N2CCN(Cc3ccc4c(c3)OCO4)CC2)nc2c1C(=O)CC(c1ccco1)C2 (stereo not given)	.	-	-	-	73	-
CC(C)NC(=O)Nc1cccc2c1O[C@H](CN(C)C(=O)NC(C)C)[C@H](C)CN(C)C2=O	-	.	.	.	.	.
Cc1nn(-c2ccccc2Cl)c(Cl)c1/C=N/Nc1nc2ccccc2s1	-	-	-	-	66	-
O=C(Nc1ccc(F)c(Cl)c1)C1Cc2c(-c3cccc(F)c3)ccnc2O1 (stereo not given)	.	-	.	-	72	-
CCOC(=O)c1ccc(NC(=O)c2nc(S(=O)(=O)Cc3ccccc3)ncc2Cl)cc1	-	-	-	20	46	.	K562 vector FC=-
O=C(CCc1nc(-c2ccccc2Cl)no1)NC1CCCCC1	-	-	-	-	73	-
Cc1ccc(NC(=O)c2nc(S(=O)(=O)Cc3ccccc3C)ncc2Cl)cc1C	-	-	-	-	48	.	K562 vector FC=-
CCOc1ccccc1NC(=O)c1nc(S(=O)(=O)Cc2ccccc2)ncc1Cl	-	-	-	-	44	.	K562 vector FC=-
CCCS(=O)(=O)c1ncc(Cl)c(C(=O)Nc2ccc(S(=O)(=O)Nc3ncccn3)cc2)n1	-	-	-	-	-	-
O=S(=O)(c1ccc(F)cc1)N1CCCCN2[C@H](CO)[C@H](c3ccc(-c4ccccc4)cc3)[C@@H]2C1	-	.	-	.	.	.
Cc1ccccc1N(Cc1ccccc1F)S(C)(=O)=O	-	-	-	-	63	-
CCCCCN(C(=O)CCC(=O)OC(C)C(=O)Nc1ccccc1C)c1c(N)n(CCCC)c(=O)[nH]c1=O (stereo not given)	-	-	.	-	-	-
COCCOC(=O)c1[nH]c2c(c1C)C(=O)CC(c1cc(OC)c(OC)c(OC)c1)C2 (stereo not given)	-	-	-	-	71	-
O=C(O)C1CCN(S(=O)(=O)c2ccc(Cl)s2)CC1	-	-	-	-	-	-
CN(C(=O)C1CCCCC1)C1CCS(=O)(=O)C1 (stereo not given)	-	-	-	-	-	.
CN(C)CC(=O)N[C@@H]1CC[C@@H](CCn2cc(C3CC3)nn2)O[C@@H]1CO	-	.	-	.	.	.
COc1ccc(-c2cc(C(=O)Nc3c(C)nn(Cc4ccccc4)c3C)no2)cc1	-	-	-	-	51	-
COc1ccc(-c2cnc3c(c2)C(=O)N([C@@H](C)CO)C[C@@H](C)[C@H](CN(C)C(=O)Cc2ccccn2)O3)cc1	-	.	-	.	.	.
SMILES	INS-1E GSIS act	CendR NRP1 mod	ARNT TACC3 PPI	hiPSC survival	ABCB6 inh MLPCN	ABCB6 inh CP1	others
Cc1cc(C(=O)NCCN2CCOCC2)c2ccccc2n1	.	-	-	-	74	-
COc1ccc2c3c(n(C)c2c1)[C@H](CO)N(C(=O)c1ccccc1)CC31CN(C(=O)c2ccccc2)C1	-	.	.	.	.	.
CCCc1nnc(NC(=O)c2nc(S(=O)(=O)Cc3ccc(C)cc3)ncc2Cl)s1	-	-	-	-	-	.	K562 vector FC=-
CNC[C@@H]1Oc2c(NS(=O)(=O)c3cccs3)cccc2C(=O)N([C@H](C)CO)C[C@@H]1C	-	.	-	.	.	.
Cc1ccc(-c2nc(NCCCN(C)C)c3ccccc3n2)cc1	-	-	.	-	-	.
COc1ccc(S(=O)(=O)NC(=O)C2(C)CCN2C(=O)Cc2cccc3ccccc23)cc1 (stereo not given)	-	-	.	-	-	-
CC1(C(=O)NS(=O)(=O)c2ccc(C#N)cc2)CCN1C(=O)Cc1ccc(-c2ccccc2)cc1 (stereo not given)	-	-	.	-	-	-
COc1cccc(C#Cc2ccc3c(c2)[C@H]2[C@H](CCN2S(=O)(=O)c2ccc(C)cc2)[C@@H](CO)N3)c1	-	.	.	.	.	.
O=C(Nc1ccc2c(c1)OCO2)C1Cc2c(-c3ccc(Cl)cc3)ccnc2O1 (stereo not given)	.	-	.	-	-	-
CCCCc1ccc(S(=O)(=O)NC(=O)C2(C)CCN2C(=O)Cc2ccccc2)cc1 (stereo not given)	-	-	.	-	-	-
COc1ccc(C#Cc2ccc([C@H]3[C@H](CO)N4CCCCN(Cc5ccccc5F)C[C@@H]34)cc2)cc1	-	.	-	.	.	.
CCc1ccc(NC(=O)c2nc(S(=O)(=O)Cc3ccccc3)ncc2Cl)cc1	-	-	-	-	66	.	K562 vector FC=-
CO[C@H]1CN(C)C(=O)c2cc(NC(=O)C3CC3)ccc2OC[C@@H](C)N(C(C)=O)C[C@H]1C	-	.	-	.	.	.
CC(=O)/C(N=Nc1c(C)n(C)n(-c2ccccc2)c1=O)=C(\C)O	-	-	-	-	-	.
CSc1nnc(NC(=O)c2nc(S(=O)(=O)Cc3ccccc3)ncc2Cl)s1	-	-	-	-	-	.
N#Cc1ccsc1NC(=O)COC(=O)c1ccc(NC(N)=O)cc1	-	-	-	-	74	-
O=C(c1ccc(F)cc1)N1CC(=O)N2[C@H](C1)[C@@H](c1ccc(C#CC3CCCC3)cc1)[C@@H]2CO	-	.	.	.	.	.
CC(C)CN(C(=O)CCC(=O)OCC(=O)N(C)c1ccccc1)c1c(N)n(CC(C)C)c(=O)[nH]c1=O	-	-	-	-	-	-
CC(C)NC(=O)N(C)C[C@@H]1Oc2ccc(NC(=O)Nc3ccccc3)cc2CC(=O)N([C@@H](C)CO)C[C@@H]1C	-	.	-	.	.	.
CC(=O)c1cccc(-c2ccnc3c2CC(C(=O)Nc2ccc(F)c(Cl)c2)O3)c1 (stereo not given)	-	-	.	-	-	-
Cc1cccc(NC(=O)C2CCN(S(=O)(=O)c3c(C)noc3/C=C/c3ccco3)CC2)n1	-	-	-	-	51	-
